The values that follow come from the supplement of paper PMC12067093, “Discovery and optimisation of a covalent ligand for TRIM25 and its application to targeted protein ubiquitination” (Chemical Science, 2025).

Compound in the experiment: Cc1cc(ccc1-c1ccccc1)C(=O)N1CCCN(CC1)C(=O)CCl [compound 10]
As to the kind of experiment: probe-labelled cysteine peptide fold change vs DMSO (competition) (log2 fold change); higher = less target engagement (more negative = stronger competition). As to conditions: THP-1, incubation time: 4 h.

Targets with the largest changes are over-represented here; the source holds about 21,000 in all.
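Also: competitive profiling in live THP-1 cells: cysteine peptides tagged with an iodoacetamide desthiobiotin (IA-DTB) probe, intensity after compound treatment relative to DMSO-treated cells.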

Sequence of UniProt P62333 (P62333 whole entry, looked up): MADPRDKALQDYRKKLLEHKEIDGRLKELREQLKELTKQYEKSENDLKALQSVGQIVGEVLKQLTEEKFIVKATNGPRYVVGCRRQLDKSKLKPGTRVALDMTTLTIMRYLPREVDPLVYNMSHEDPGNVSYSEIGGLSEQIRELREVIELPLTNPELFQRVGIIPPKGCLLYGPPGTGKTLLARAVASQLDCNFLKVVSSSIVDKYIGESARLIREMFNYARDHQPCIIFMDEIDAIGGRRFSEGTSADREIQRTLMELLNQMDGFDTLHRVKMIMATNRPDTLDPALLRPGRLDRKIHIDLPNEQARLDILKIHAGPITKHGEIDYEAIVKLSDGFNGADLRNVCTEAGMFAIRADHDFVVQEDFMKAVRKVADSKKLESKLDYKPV
Sequence of UniProt Q9UJ41 (Q9UJ41 whole entry, looked up): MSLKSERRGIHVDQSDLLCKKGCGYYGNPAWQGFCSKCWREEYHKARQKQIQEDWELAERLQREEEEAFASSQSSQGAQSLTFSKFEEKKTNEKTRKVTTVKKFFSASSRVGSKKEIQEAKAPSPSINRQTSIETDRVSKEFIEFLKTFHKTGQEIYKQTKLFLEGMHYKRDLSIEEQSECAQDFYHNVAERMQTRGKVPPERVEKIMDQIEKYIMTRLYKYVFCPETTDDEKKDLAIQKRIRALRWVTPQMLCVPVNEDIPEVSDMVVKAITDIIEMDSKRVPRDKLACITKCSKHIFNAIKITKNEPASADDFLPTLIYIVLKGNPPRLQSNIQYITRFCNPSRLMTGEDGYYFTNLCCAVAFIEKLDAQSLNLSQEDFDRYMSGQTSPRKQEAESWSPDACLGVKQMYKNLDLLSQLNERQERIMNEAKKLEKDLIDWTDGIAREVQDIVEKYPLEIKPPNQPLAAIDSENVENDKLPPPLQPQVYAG
Sequence of UniProt Q14088 (Q14088 whole entry, looked up): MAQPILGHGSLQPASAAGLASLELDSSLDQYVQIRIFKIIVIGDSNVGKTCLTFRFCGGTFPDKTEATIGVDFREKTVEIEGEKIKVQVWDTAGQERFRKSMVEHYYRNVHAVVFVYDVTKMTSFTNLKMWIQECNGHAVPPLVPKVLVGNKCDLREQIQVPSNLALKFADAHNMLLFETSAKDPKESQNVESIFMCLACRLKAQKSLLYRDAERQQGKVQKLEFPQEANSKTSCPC
Sequence of UniProt P05771 (P05771 whole entry, looked up): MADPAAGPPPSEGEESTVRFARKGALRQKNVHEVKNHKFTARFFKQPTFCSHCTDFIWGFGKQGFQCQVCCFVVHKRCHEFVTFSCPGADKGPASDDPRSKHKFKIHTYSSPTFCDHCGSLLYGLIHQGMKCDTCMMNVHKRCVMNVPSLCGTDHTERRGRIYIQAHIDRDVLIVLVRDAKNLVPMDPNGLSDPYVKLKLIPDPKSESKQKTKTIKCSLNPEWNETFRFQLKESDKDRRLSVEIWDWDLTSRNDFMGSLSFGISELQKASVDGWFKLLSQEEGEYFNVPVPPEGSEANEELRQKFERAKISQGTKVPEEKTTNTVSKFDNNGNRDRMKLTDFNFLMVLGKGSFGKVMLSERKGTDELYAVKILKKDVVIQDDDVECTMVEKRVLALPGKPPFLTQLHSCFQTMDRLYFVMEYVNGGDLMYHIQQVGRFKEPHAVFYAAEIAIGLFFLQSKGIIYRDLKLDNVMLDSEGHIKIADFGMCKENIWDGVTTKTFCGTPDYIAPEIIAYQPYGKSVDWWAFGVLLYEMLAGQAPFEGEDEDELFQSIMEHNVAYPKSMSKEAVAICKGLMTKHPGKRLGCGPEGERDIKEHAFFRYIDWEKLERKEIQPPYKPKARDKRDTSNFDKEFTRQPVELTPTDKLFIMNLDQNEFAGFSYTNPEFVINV
Sequence of UniProt Q04759 (Q04759 whole entry, looked up): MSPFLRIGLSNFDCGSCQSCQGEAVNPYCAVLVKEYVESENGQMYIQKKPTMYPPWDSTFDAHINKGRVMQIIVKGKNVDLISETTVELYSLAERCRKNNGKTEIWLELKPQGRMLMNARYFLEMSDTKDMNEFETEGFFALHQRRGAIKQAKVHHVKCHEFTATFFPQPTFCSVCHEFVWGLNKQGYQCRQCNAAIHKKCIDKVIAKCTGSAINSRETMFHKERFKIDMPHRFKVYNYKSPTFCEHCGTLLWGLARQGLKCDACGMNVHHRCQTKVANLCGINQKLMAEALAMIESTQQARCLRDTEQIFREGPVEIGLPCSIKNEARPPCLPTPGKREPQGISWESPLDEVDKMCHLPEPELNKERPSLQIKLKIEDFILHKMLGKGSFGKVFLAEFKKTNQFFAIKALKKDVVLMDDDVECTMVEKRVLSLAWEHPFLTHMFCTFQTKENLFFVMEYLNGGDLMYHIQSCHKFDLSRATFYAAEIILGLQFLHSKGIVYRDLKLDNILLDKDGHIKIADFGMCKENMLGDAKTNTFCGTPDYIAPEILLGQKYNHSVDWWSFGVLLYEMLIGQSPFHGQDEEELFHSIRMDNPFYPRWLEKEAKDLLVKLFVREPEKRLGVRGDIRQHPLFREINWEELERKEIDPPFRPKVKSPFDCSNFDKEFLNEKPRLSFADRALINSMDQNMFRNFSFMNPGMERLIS
Sequence of UniProt Q8IXI1 (Q8IXI1 whole entry, looked up): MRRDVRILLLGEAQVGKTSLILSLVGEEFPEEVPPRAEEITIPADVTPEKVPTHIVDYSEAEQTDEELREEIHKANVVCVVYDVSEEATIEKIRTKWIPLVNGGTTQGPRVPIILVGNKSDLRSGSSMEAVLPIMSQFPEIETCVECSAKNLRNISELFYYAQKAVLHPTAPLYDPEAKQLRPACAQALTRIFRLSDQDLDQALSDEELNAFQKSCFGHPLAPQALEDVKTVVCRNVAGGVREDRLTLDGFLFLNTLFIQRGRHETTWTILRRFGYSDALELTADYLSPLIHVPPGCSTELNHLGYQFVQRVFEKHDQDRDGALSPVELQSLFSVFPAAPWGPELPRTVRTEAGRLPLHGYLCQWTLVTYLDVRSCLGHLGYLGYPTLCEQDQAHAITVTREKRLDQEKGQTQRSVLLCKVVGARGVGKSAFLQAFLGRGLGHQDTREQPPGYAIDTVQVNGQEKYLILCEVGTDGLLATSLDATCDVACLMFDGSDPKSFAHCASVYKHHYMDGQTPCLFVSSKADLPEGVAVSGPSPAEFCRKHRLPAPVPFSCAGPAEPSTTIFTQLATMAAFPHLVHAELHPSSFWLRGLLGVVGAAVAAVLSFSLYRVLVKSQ
Sequence of UniProt Q99873 (Q99873 whole entry, looked up): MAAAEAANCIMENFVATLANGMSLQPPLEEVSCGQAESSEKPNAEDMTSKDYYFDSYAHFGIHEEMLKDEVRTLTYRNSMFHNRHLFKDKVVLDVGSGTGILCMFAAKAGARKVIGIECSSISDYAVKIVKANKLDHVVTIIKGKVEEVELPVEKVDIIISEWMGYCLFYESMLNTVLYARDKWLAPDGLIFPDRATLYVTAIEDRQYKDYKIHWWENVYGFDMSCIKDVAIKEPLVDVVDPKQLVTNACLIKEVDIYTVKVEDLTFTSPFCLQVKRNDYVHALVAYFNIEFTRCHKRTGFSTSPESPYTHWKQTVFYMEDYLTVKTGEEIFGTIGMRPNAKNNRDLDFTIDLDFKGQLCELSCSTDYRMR
Sequence of UniProt P61026 (P61026 whole entry, looked up): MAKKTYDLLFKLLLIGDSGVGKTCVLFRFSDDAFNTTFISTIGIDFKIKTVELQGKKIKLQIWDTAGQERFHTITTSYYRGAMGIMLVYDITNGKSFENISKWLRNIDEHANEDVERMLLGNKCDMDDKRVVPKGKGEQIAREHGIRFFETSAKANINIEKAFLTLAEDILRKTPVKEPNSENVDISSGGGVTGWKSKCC
Sequence of UniProt P42696 (P42696 whole entry, looked up): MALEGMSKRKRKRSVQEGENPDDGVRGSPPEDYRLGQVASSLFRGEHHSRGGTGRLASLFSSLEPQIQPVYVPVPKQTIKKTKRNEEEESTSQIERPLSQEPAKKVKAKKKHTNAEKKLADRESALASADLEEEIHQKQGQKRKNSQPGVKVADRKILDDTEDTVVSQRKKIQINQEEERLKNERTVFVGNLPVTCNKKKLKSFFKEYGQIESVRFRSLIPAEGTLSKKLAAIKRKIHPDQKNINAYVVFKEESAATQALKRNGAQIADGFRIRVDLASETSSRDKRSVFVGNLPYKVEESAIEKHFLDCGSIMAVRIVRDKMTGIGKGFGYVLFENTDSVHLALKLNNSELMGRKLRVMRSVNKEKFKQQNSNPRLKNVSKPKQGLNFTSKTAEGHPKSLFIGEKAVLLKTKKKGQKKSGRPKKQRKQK
Sequence of UniProt Q5T160 (Q5T160 whole entry, looked up): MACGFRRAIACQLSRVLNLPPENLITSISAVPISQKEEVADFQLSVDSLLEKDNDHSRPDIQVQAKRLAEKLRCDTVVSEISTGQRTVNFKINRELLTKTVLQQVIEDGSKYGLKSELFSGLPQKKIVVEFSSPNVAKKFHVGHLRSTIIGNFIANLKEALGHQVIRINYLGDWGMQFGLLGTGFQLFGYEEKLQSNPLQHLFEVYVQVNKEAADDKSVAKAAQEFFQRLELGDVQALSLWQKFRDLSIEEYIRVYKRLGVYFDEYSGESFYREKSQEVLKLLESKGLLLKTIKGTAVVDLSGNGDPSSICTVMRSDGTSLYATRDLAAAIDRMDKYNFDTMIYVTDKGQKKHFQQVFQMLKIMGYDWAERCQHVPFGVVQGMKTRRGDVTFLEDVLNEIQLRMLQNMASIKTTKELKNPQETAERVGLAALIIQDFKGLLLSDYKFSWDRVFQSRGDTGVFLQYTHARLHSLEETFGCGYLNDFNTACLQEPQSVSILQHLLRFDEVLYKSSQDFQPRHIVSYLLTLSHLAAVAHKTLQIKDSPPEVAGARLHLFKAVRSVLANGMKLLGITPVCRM
Sequence of UniProt Q9Y508 (Q9Y508 whole entry, looked up): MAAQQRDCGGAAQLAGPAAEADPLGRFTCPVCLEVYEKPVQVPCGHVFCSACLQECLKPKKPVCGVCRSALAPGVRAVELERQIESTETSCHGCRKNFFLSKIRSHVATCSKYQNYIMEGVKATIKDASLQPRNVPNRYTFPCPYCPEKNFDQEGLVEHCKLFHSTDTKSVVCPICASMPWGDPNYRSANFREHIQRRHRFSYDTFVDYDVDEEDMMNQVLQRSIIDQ

“PRKCB_P05771_132+135_CDTCMMNVHKR (UniProt P05771)”: the “probe-labelled cysteine peptide fold change” value runs as follows: (10 µM) -0.193; (50 µM) -0.881.
“RHOT2_Q8IXI1_185_QLRPACAQALTR (UniProt Q8IXI1)”: the “probe-labelled cysteine peptide fold change” value was -0.151 (10 µM) and 0.0492 (50 µM).
As to “RBM25_P49756_132_LQAFGFCEYKEPESTLR (UniProt P49756)”, the “probe-labelled cysteine peptide fold change” value was -0.148 (10 µM) and -0.0661 (50 µM).
On the same counts, the results for “RNASEH1_O60930_191_AEIHAACK (UniProt O60930)” are -0.0799 and -0.155.
Turning to “PRKDC_P78527_1364_DLCNTHLMR (UniProt P78527)”, the “probe-labelled cysteine peptide fold change” value reads like this: (10 µM) -0.0526; (50 µM) -0.0393.
Take “PRKDC_P78527_1742_FNNYVDCMK (UniProt P78527)”: the “probe-labelled cysteine peptide fold change” value is 0.239 (10 µM) and -0.0715 (50 µM).
With “REEP5_Q00765_18_NCMTDLLAK (UniProt Q00765)”, the “probe-labelled cysteine peptide fold change” value is -0.872 (10 µM) and -1.97 (50 µM).
In the case of “PRMT1_Q99873_103_DKVVLDVGSGTGILCMFAAK (UniProt Q99873)”, the “probe-labelled cysteine peptide fold change” value runs as follows: (10 µM) -0.168; (50 µM) -0.709.
On to “RBM34_P42696_196_TVFVGNLPVTCNK (UniProt P42696)”, for which the “probe-labelled cysteine peptide fold change” value reads like this: (10 µM) 0.0157; (50 µM) -0.186.
For “RNF123_Q5XPI4_1277_ACINQHLMNNK (UniProt Q5XPI4)” the same measures were -0.0494 and -0.231.
On the same counts, the results for “RFXANK_O14593_205_CVEALLAR (UniProt O14593)” are 0.0175 and -0.265.
Turning to “PRKCQ_Q04759_193_QCNAAIHK (UniProt Q04759)”, the “probe-labelled cysteine peptide fold change” value is, setting by setting: (10 µM) -0.474; (50 µM) -0.576.
For “RARS_P54136_34_NCGCLGASPNLEQLQEENLK (UniProt P54136)” the same measures were -0.247 and -1.27.
Turning to “RAB10_P61026_124_CDMDDK (UniProt P61026)”, the “probe-labelled cysteine peptide fold change” value by setting is: (10 µM) -0.104; (50 µM) 0.0844.
With “PRKDC_P78527_2093_DPTVHDDVLELEMDELNRHECMAPLTALVK (UniProt P78527)”, the “probe-labelled cysteine peptide fold change” value by setting is: (10 µM) -0.156; (50 µM) -0.199.
As for “PRPS2_P11908_165_NCIIVSPDAGGAKR (UniProt P11908)”, the “probe-labelled cysteine peptide fold change” value (10 µM) is 0.121 and the “probe-labelled cysteine peptide fold change” value (50 µM) is -0.113.
Regarding “REPIN1_Q9BWE0_433+436_VHSGERPFACEECGR (UniProt Q9BWE0)”, the “probe-labelled cysteine peptide fold change” value is -0.108 (10 µM) and -0.289 (50 µM).
For the target “PSMC6_P62333_228_DHQPCIIFMDEIDAIGGR (UniProt P62333)”, the “probe-labelled cysteine peptide fold change” value was -0.0612 (10 µM) and 0.106 (50 µM).
On the same counts, the results for “PTPN12_Q05209_164_ISCEDEQAR (UniProt Q05209)” are 0.159 and 0.15.
Regarding “RAB33A_Q14088_135_MWIQECNGHAVPPLVPK (UniProt Q14088)”, the “probe-labelled cysteine peptide fold change” value is 0.0206 (10 µM) and 0.0086 (50 µM).
For “PSMD11_O00231_257_YMLLCK (UniProt O00231)”, the “probe-labelled cysteine peptide fold change” value is 0.248 (10 µM) and 0.241 (50 µM).
For “PRKDC_P78527_1507_QCLPSLDLSCK (UniProt P78527)” the same measures were 0.0976 and -1.07.
For “RCHY1_Q96PM5_43_LCHDNNEDHQLDR (UniProt Q96PM5)” the same measures were 0.344 and 2.12.
On the same counts, the results for “RANBP2_P49792_707_AEDIENDALSPEEQEECK (UniProt P49792)” are 0.0365 and 0.0945.
On to “PRKDC_P78527_373_GYGLFAGPCK (UniProt P78527)”, for which the “probe-labelled cysteine peptide fold change” value is -0.037 (10 µM) and 0.131 (50 µM).
Turning to “RNF114_Q9Y508_160_NFDQEGLVEHCK (UniProt Q9Y508)”, the “probe-labelled cysteine peptide fold change” value by setting is: (10 µM) 0.0873; (50 µM) 0.126.
For “RLF_Q13129_1494_VCQTADTQGHEHQTTR (UniProt Q13129)” the same measures were 0.131 and -0.309.
On the same counts, the results for “RNF113A_O15541_202_WDYQPDICK<|>RNF113B_Q8IZP6_196_WDYQPDICK (UniProt Q8IZP6+O15541)” are -0.0623 and -0.145.
For “RABGEF1_Q9UJ41_359_DLSIEEQSECAQDFYHNVAER (UniProt Q9UJ41)” the same measures were -0.389 and -0.123.
“RLF_Q13129_400_TIACLLPEDLEVRR (UniProt Q13129)”: the “probe-labelled cysteine peptide fold change” value is -0.0742 (10 µM) and -0.58 (50 µM).
Regarding “RARS2_Q5T160_479_LHSLEETFGCGYLNDFNTACLQEPQSVSILQHLLR (UniProt Q5T160)”, the “probe-labelled cysteine peptide fold change” value (10 µM) is -0.037 and the “probe-labelled cysteine peptide fold change” value (50 µM) worked out at 0.0628.
On the same counts, the results for “RGPD3_A6NKT7_141_LKEQLLDCEGEDGWNK<|>RGPD8_O14715_141_LKEQLLDCEGEDGWNK<|>RANBP2_P49792_141_LKEQLLDCEGEDGWNK<|>RGPD4_Q7Z3J3_141_LKEQLLDCEGEDGWNK (UniProt Q7Z3J3+P49792+O14715+A6NKT7)” are -0.113 and -0.334.
As for “RANBP2_P49792_1243_ICANHYISPDMK (UniProt P49792)”, the “probe-labelled cysteine peptide fold change” value reads like this: (10 µM) 0.0568; (50 µM) 0.0875.
In the case of “PTPMT1_Q8WUK0_127+132_YQSLGQCVYVHCK (UniProt Q8WUK0)”, the “probe-labelled cysteine peptide fold change” value was 0.0587 (10 µM) and -0.0194 (50 µM).
For “RAD54L2_Q9Y4B4_618_AFCVCCK (UniProt Q9Y4B4)” the same measures were -0.173 and -0.639.
For “PTPN1_P18031_344_EETQEDKDCPIKEEK (UniProt P18031)” the same measures were -0.593 and -1.57.
